Measurements taken from PubChem BioAssay.
Where “and” joins values, the source holds several entries; their conditions need not be identical. Equal values may be shown once. Some structures have more than one record in an assay (separate samples or runs), and their calls can disagree. Calls of active or inactive are those of the source.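 How the source made its calls, unless noted: active means inhibition at or above 50% relative to wild type and mutant plate controls; inactive means inhibition below 50%.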

Tests used:
[1] = reduction of polyQ htt aggregates in cells – imaging, exon1htt(103Q)mCFP cells, high-content imaging, primary screen (AID 483;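 active means visual image review flags a hit and inhibition of aggregation exceeds 20%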;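 further: compound exposure lasted 3 days before fixation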;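 on nuclei count: percent of the per-plate median nuclei count of sample wells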); details: exon1htt(103Q)mCFP cell line, aggregate imaging, at 2 µM; inhibition of aggregation: stronger effect = higher value; nuclei count: measured here: cell count, toxicity
[2] = endothelial E-selectin expression blockers – imaging, HUVEC, immunofluorescence, MLSMR starter and 10KST1 sets, primary screen (AID 487;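 active means visually confirmed hit in the image check and inhibition above 20%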;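 on inhibition: signal is fraction of cell area covered by stained E-selectin grains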;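 on nuclei count: 100% = median nuclei count of all wells on the same plate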); details: HUVEC TNFalpha-induced E-selectin immunofluorescence imaging, at 2 µM; inhibition: stronger effect = higher value; nuclei count: measured here: cell number, toxicity
[3] = Primary imaging screen for DUSP6 inhibitors that restore phospho-Erk in transfected HeLa cells, chemical complementation (AID 609;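 active means compounds giving at least 50% inhibition in the cell-based MKP-3 phosphatase rescue imaging test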;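 on inhibition: phospho-Erk level distribution per well compared with pooled transfected vehicle control wells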); details: HeLa MKP-3 transfected, phospho-Erk imaging KS statistic, at 10 µM, cells stimulated with TPA for 15 min
[4] = target: Dual specificity protein phosphatase 6 (Homo sapiens) (UniProt Q16828); assay: as above; details: HeLa MKP-3 transfected, phospho-Erk imaging KS statistic; at 10 µM; stronger effect = higher value; cells stimulated with TPA for 15 min
[5] = target: Voltage-gated potassium channel subunit beta-2 (Rattus norvegicus) (UniProt P62483); assay: inhibitors of rat Kvbeta2 reductase activity – biochemical, NADPH fluorescence, primary screen (AID 622;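 active means fluorescence slope higher than the sample average by over 3 SD, cut at about -0.22 in these data, passing the limit was not always enough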;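 further: slope of raw intensity against log time taken from 70 to 1610 s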); details: recombinant KvBeta, 4-cyanobenzaldehyde reduction, at 10 µM, stronger effect = higher value
[6] = target: Voltage-gated potassium channel subunit beta-2 (Rattus norvegicus) (UniProt P62483); assay: enhancers of rat Kvbeta2 NADPH turnover – biochemical, NADPH fluorescence, primary screen (AID 623;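 active means NADPH fluorescence slope more negative than the mean of all samples by about 3 SD, 99.7% confidence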;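 further: fluorescence intensity change per second fitted from 20 to 320 s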); details: Recombinant KvBeta, NADPH fluorescence decrease slope, 10 min; at 10 µM; stronger effect = lower value
[7] = target: Alpha-2C adrenergic receptor (Homo sapiens) (UniProt P18825); assay: compounds altering alpha2C-coupled GIRK flux – cell-based, HEK293 alpha2C/GIRK1/2, thallium flux, primary screen (AID 624;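 active means fluorescence slope after compound addition differing from the mean of all screened samples at 99.7% confidence, in either direction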;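 further: slope of fluorescence ratio to pre-addition baseline per second over 15 to 24 s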); details: thallium flux BTC fluorescence, at 10 µM, actives lie on both sides
[8] = inhibitors of larval lipid processing in zebrafish, primary screen, whole organism, PED6 fluorescence, gall bladder and intestine (AID 686;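 active means a full or partial loss of lipid-probe fluorescence in the fish gall bladder, intestine or both, judged by eye; inactive means no fluorescence loss, or compound toxic to the fish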;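 further: larvae 5 to 7 days old with five fish per well; signal comes from phospholipase A2 cleavage of quenched PED6 carried via bile; overnight exposure to compound and PED6 before scoring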); details: Zebrafish larvae PED6 lipid processing, fluorescence scoring; screened at 20 µM (by protocol)
[9] = loss of swimming-algae plug formation – whole organism, Chlamydomonas reinhardtii, WT vs cilia-less mutant, absorbance, 96-well, primary screen (AID 463189); details: Chlamydomonas reinhardtii gravitaxis, OD600 absorbance, 2 days; at 10 µM; stronger effect = higher value;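 further: 0% = wild type cc124 cells in DMSO and 100% = ciliumless bld1 mutant cells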
[10] = blockers of RIG-like receptor reporter activation – cell-based, Sendai virus stimulus, luciferase, 10K MLSCN set, TLR/RLR signaling modifier project, primary screen (AID 602276;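 active means inhibition at or above 50% at 10 µM; inactive means inhibition below 50%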;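 further: firefly luciferase from ISG56 promoter only with Renilla not read in this screen; 0% = Sendai virus plus DMSO and 100% = medium plus DMSO without virus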); details: HEK293 RL24 IRF3 luciferase reporter, at 10 µM, stronger effect = higher value
[11] = TLR3 IRF3 reporter activation blockers – cell-based, poly I:C stimulus, luciferase, 10K MLSCN set, primary screen (AID 602277;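 active means inhibition of the reporter signal at or above 50%; inactive means inhibition below 50%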); details: HEK293-TLR3 RL24 IRF3 luciferase reporter, at 10 µM, stronger effect = higher value
[12] = measured here: cell density z-score
[13] = measured here: nuclear c-Myc green intensity z-score
[14] = measured here: nuclear pErk red intensity z-score, stronger effect = higher value

Alpha-2C adrenergic receptor (Homo sapiens), sequence (P18825 whole entry, looked up): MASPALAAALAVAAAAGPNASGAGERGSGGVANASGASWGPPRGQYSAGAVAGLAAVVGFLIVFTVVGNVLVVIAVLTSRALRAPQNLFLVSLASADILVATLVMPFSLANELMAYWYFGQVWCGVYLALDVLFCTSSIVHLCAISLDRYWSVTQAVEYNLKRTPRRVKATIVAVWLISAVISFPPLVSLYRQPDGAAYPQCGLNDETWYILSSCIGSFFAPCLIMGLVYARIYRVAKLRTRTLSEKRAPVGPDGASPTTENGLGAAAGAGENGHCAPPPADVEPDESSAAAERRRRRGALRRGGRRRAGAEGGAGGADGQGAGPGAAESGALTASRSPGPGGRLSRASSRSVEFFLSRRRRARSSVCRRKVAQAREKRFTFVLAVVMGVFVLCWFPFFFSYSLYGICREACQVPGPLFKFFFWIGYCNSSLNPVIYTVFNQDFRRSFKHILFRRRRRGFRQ
Voltage-gated potassium channel subunit beta-2 (Rattus norvegicus), sequence (P62483 whole entry, looked up): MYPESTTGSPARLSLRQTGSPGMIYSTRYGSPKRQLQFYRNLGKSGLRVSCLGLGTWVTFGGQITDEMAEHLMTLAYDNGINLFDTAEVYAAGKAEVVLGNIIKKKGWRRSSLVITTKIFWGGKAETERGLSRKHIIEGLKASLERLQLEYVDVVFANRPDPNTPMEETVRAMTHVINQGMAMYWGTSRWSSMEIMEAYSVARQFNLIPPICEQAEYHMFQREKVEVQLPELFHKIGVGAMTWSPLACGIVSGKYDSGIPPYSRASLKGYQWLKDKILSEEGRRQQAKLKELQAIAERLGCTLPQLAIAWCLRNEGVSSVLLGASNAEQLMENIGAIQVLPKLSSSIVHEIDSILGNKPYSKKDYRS
Dual specificity protein phosphatase 6 (Homo sapiens), sequence (Q16828 whole entry, looked up): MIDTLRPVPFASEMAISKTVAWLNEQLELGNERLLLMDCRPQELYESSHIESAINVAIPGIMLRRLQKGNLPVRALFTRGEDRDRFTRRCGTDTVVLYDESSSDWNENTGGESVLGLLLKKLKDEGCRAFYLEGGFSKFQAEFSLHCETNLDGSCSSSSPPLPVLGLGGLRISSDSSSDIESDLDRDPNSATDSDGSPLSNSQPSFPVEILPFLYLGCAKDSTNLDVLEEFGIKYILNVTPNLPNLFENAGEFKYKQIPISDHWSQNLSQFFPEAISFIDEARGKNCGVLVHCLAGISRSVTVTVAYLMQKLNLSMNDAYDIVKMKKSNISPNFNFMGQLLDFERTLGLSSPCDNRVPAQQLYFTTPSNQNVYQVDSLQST

## O=C(O)CCC(=O)Nc1ccc(S(=O)(=O)Nc2nccs2)cc1
[1]
  inhibition of aggregation: -13.3% (inactive)
  nuclei count: 93.6%
[2]
  inhibition: -59.2% (inactive)
  nuclei count: 110%
[3]; [12]
  z-score: -1.01
[3]; [13]
  z-score: 2.12
[3]; [14]
  z-score: 1.88
[4]
  inhibition: 1.38% (inactive)
[5]
  fluorescence slope: -0.504 (inactive)
[6]
  NADPH fluorescence slope: -5.7e-05 (inactive)
[7]
  slope: 0.00423 (inactive)
[8]
  outcome: inactive
[9]
  inhibition: 5.01% (inactive)
[10]
  inhibition: 21.6% (inactive)
[11]
  inhibition: 37.7% (inactive)

## CC(=O)O[C@]1(C(C)=O)CC[C@H]2[C@@H]3C=C(Cl)C4=CC(=O)CC[C@]4(C)[C@H]3CC[C@@]21C
[1]
  inhibition of aggregation: -13.1% (inactive)
  nuclei count: 100%
[2]
  inhibition: -108% (inactive)
  nuclei count: 126%
[3]; [12]
  z-score: -0.773
[3]; [13]
  z-score: -0.174
[3]; [14]
  z-score: -0.613
[4]
  inhibition: 5.79% (inactive)
[5]
  fluorescence slope: -0.438 (inactive)
[6]
  NADPH fluorescence slope: -6.7e-05 (inactive)
[7]
  slope: 0.00452 (inactive)
[9]
  inhibition: 8.01% (inactive)
[10]
  inhibition: -5.93% (inactive)
[11]
  inhibition: 38.2% (inactive)

## O=c1n(CCCN2CCN(c3cccc(Cl)c3)CC2)nc2ccccn12
[1]
  inhibition of aggregation: 32% (inactive)
  nuclei count: 90%
[2]
  inhibition: -117% (inactive)
  nuclei count: 124%
[3]; [12]
  z-score: -0.214
[3]; [13]
  z-score: -1.66
[3]; [14]
  z-score: 0.38
[4]
  inhibition: -5.24% (inactive)
[5]
  fluorescence slope: -0.359 (inactive)
[6]
  NADPH fluorescence slope: -2.9e-05 (inactive)
[7]
  slope: 0.00504 (inactive)
[8]
  outcome: inactive
[9]
  inhibition: 7.63% (inactive) and 123% (active)
[10]
  inhibition: 10.6% (inactive)
[11]
  inhibition: 31.8% (inactive)

## Cc1cn([C@H]2C=C[C@@H](CO)O2)c(=O)[nH]c1=O
[1]
  inhibition of aggregation: -10.6% (inactive)
  nuclei count: 106%
[2]
  inhibition: -114% (inactive)
  nuclei count: 123%
[3]; [12]
  z-score: -0.857
[3]; [13]
  z-score: 1.21
[3]; [14]
  z-score: -0.244
[4]
  inhibition: 7.39% (inactive)
[5]
  fluorescence slope: -0.461 (inactive)
[6]
  NADPH fluorescence slope: 2.9e-05 (inactive)
[7]
  slope: 0.00508 (inactive)
[8]
  outcome: inactive
[9]
  inhibition: -4.19% (inactive) and -13.6% (inactive)
[10]
  inhibition: 16.3% (inactive)
[11]
  inhibition: 37.9% (inactive)

## O=C1NC(=O)C(c2ccccc2)(c2ccccc2)N1
[1]
  inhibition of aggregation: -21.7% (inactive)
  nuclei count: 101%
[2]
  inhibition: 23.3% (inactive)
  nuclei count: 102%
[3]; [12]
  z-score: 0.136
[3]; [13]
  z-score: -0.248
[3]; [14]
  z-score: -1.03
[4]
  inhibition: 3.59% (inactive)
[5]
  fluorescence slope: -0.471 (inactive)
[6]
  NADPH fluorescence slope: 3.3e-05 (inactive)
[7]
  slope: 0.00448 (inactive)
[8]
  outcome: inactive
[9]
  inhibition: 2.61% (inactive) and -21.3% (inactive)
[10]
  inhibition: -7.98% (inactive)
[11]
  inhibition: -7.53% (inactive)

## CC1CCc2cc(F)cc3c(=O)c(C(=O)O)cn1c23 (centres undefined)
[1]
  inhibition of aggregation: 3.7% (inactive)
  nuclei count: 100%
[2]
  inhibition: -103% (inactive)
  nuclei count: 114%
[3]; [12]
  z-score: -0.137
[3]; [13]
  z-score: -0.228
[3]; [14]
  z-score: 0.466
[4]
  inhibition: 13.3% (inactive)
[5]
  fluorescence slope: -0.526 (inactive)
[6]
  NADPH fluorescence slope: -7.5e-05 (inactive)
[7]
  slope: 0.00491 (inactive)
[8]
  outcome: inactive
[9]
  inhibition: -5.13% (inactive)
[10]
  inhibition: 9.82% (inactive)
[11]
  inhibition: 32.9% (inactive)

## Cc1cccc(N2CN=c3s/c(=C\c4ccncc4)c(=O)n3C2)c1
[1]
  inhibition of aggregation: 13.2% (inactive)
  nuclei count: 99.6%
[2]
  inhibition: -56.6% (inactive)
  nuclei count: 121%
[3]; [12]
  z-score: -0.505
[3]; [13]
  z-score: -1.69
[3]; [14]
  z-score: 1.18
[4]
  inhibition: -10.5% (inactive)
[5]
  fluorescence slope: -0.334 (inactive)
[6]
  NADPH fluorescence slope: 5.8e-06 (inactive)
[7]
  slope: 0.00412 (inactive)
[8]
  outcome: inactive
[9]
  inhibition: 22.1% (inactive)
[10]
  inhibition: 10.3% (inactive)
[11]
  inhibition: -3.47% (inactive)

## Cc1cccc(CN2CCN(C(c3ccccc3)c3ccc(Cl)cc3)CC2)c1 (centres undefined)
[1]
  inhibition of aggregation: -13.4% (inactive)
  nuclei count: 103%
[2]
  inhibition: -28.5% (inactive)
  nuclei count: 122%
[3]; [12]
  z-score: -0.832
[3]; [13]
  z-score: -0.304
[3]; [14]
  z-score: -0.398
[4]
  inhibition: 1.48% (inactive)
[5]
  fluorescence slope: -0.508 (inactive)
[6]
  NADPH fluorescence slope: -3.3e-06 (inactive)
[7]
  slope: 0.00615 (inactive)
[8]
  outcome: inactive
[9]
  inhibition: -15.7% (inactive)
[10]
  inhibition: 6.06% (inactive)
[11]
  inhibition: 30.8% (inactive)
